This is a sample that favours compounds with a hit; in the whole collection about 19% have one here.
IL1B secr inh – blocks inflammasome-driven IL-1 beta release; activity change, % at 57.5 µM; AID 743279; THP-1 LPS/ATP IL-1B secretion, AlphaLISA, 16 h; stronger effect = lower value; 360,000 tested, 4.7% active; in the data active = activity change below about -50%; inconclusive = mostly about -30% to -49%; note: % is set by controls: 0 for no effect and ±100 for the full control effect
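THP-1 cells pretreated 1 hr with compounds (up to 57.5 uM final), then stimulated with LPS (250 ng/mL final) plus ATP (1.25 mM final); secreted IL-1B measured by AlphaLISA after 16 hr, decreased signal indicating inhibition.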
DT40 TDP1 no CPT – qHTS for Inhibitors of human tyrosyl-DNA phosphodiesterase 1 (TDP1): qHTS in cells in absence of CPT; DT40 Tdp1-/- hTDP1 cells, no CPT, ATP luminescence, 48 h; Potency, µM (doses to about 46.2 µM), without a hit: top-dose activity change, negative = growth inhibition, hits mostly inhibitors; 420,000 tested, 15% active; AID 686978, 2013; note: potency is the fitted concentration of half-maximal effect; % is set by controls: 0 for no effect and ±100 for the full control effect; nearly all actives have a fitted effect of over 55% in size
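Readout: luminescence from CellTiter-Glo after 30 min in the dark at RT. Cells: DT40 Tdp1-/- with stable hTDP1, 400/well. Exposure: compounds alone, ≥48 hr, 37 °C.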
TDP1 cell CPT – growth inhibition of DT40 Tdp1-/-;hTDP1 cells with camptothecin (screen for TDP1 inhibitors); Potency, µM (series often up to 46.2 µM), inactives show top-dose activity change, negative = growth inhibition, most hits filed as inhibitors; AID 686979; chicken DT40 Tdp1-/-;hTDP1 cells + 20 nM CPT, ATP luminescence, 48 h; 420,000 tested, 12% active; note: potency is the fitted concentration of half-maximal effect; % is set by controls: 0 for no effect and ±100 for the full control effect; nearly all actives have a fitted effect of over 55% in size
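Chicken DT40 Tdp1-/- cells complemented with human TDP1, 400 cells/well, exposed to compounds plus 20 nM camptothecin for at least 48 h at 37 C; viability read as ATP content by CellTiter-Glo luminescence.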
TGFb inhibitor – TGF-b pathway inhibition. Potency, µM (titrated, usually from 46.1 µM), without a hit: at the top dose activity, negative = inhibition, usual class: inhibitors. AID 588855. 410,000 tested, 1.2% active. HepG2 CAGA-GFP TGF-b/SMAD3 reporter, GFP fluorescence, 18 h; TGF-beta stimulated, 500 pg/mL final; note: potency is the fitted concentration of half-maximal effect; % is set by controls: 0 for no effect and ±100 for the full control effect; nearly all actives have a fitted effect of over 65% in size
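Using HEPG2 CAGA-GFP reporter cells at 1000 cells/well, we pinned test compounds, stimulated with recombinant TGF-beta (500 pg/mL final) and measured total well GFP after 18 h.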
HepG2 viability – kills HepG2 cells in TGF-b inhibitor counter-screen. Potency, µM (top dose mostly 46.1 µM), inactives show at the highest dose activity change, negative = cytotoxicity, actives largely listed as cytotoxic. 410,000 tested, 0.76% active. HepG2 CAGA-GFP viability, ATP luminescence, 18 h; note: potency is the fitted concentration of half-maximal effect
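CellTiter-Glo luminescence gave cytotoxicity after 18 hours at 37 degrees C. The cells were HepG2 CAGA-GFP in 1% FBS DMEM, stimulated with 500 pg/mL TGF-beta after compound addition. %Activity was normalised to no-cell wells (complete cell-killing) and DMSO (no toxicity), and curves were fitted and classified.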
ASM inhibitor – blocks human secretory acid sphingomyelinase. P17405. placental ASM, HMU-PC fluorogenic substrate, 60 min. Potency, µM (titrated, usually from 57.5 µM), for the others: at the highest dose activity change, negative = inhibition, hits mostly inhibitors. 340,000 tested, 0.006% active; note: potency is the fitted concentration of half-maximal effect
Target sequence (P17405 47-631 limits assumed): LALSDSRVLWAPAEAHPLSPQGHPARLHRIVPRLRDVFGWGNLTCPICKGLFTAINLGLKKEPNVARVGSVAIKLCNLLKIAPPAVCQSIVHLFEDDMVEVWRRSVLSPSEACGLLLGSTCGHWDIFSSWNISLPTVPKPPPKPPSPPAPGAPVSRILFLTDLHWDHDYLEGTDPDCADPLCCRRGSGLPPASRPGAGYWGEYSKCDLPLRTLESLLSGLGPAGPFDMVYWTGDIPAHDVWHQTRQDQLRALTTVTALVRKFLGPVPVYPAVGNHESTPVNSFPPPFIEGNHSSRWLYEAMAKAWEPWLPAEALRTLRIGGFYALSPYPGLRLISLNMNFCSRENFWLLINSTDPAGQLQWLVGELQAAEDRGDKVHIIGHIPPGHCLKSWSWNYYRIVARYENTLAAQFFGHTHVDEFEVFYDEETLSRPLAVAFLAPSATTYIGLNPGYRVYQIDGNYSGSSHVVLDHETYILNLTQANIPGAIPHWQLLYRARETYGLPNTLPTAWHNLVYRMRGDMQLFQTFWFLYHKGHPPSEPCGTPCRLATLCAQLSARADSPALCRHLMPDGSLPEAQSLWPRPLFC
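Steps: dispense placental human ASM, pin compound, wait 10 min at room temperature, add HMU-PC0 substrate at 9 uM final, incubate 60 min at 37 °C, add stop solution raising pH to 10, read fluorescence.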
Active calls of the source: *; i = inactive; ? = inconclusive; · = not tested or not shown; [ ] = dose if it differs, or a comment. Unless noted, calls come from the whole dose curve; as a rule, active = well fitted curve in the direction sought with a large enough effect; inconclusive = small, poorly fitted or top-dose-only effect, or another doubt; inactive = no such curve, though single readings can be large; an effect the other way counts as inactive or inconclusive.

SMILES	IL1B secr inh	DT40 TDP1 no CPT	TDP1 cell CPT	TGFb inhibitor	HepG2 viability	ASM inhibitor
COc1ccc(-c2csc(Nc3ccc(C)cn3)n2)cc1	-67*	-27%	-1%	3%	13%	0%
O=C(Cn1c(=O)n(Cc2ccco2)c(=O)c2ccc(C(=O)NC3CCCC3)cc21)Nc1ccc(F)cc1	·	-17%	-27%	-18%	-31%	·
CCOc1ccc(C2C(=O)N(C3CCCCCC3)CC(=O)N2Cc2ccc(F)cc2)cc1OC (stereo unspecified)	·	?	?	-15%	-12%	·
CCOC(=O)c1c(NC(=O)CSc2nc3ccccc3s2)sc(C)c1C	-2	?	16µM*	-17%	-13%	?
CCC(O)c1c(-c2ccccc2)nn(C)c1Cl (stereo unspecified)	78	15µM*	?	?	5%	-1%
COc1cc(/C=N/NC(=O)c2cc(-c3ccccc3)nc3ccccc23)ccc1O	48	?	?	0%	-21%	-22%
O=C1/C(=C/C=C/c2ccco2)SC(=S)N1c1ccc(O)cc1	-23	?	18µM*	-6%	-7%	?
O=C(Nc1cccc(Cl)c1)Nc1ccccc1OCc1cc(=O)n2ccccc2n1	·	-22%	0%	-9%	-16%	·
COC(=O)/C(=C\c1ccc(O)cc1)c1nc2ccccc2[nH]1	-6	?	?	1%	-3%	35%
Cc1ccccc1N(C(=O)Cc1c[nH]c2ccccc12)C(C(=O)NC1CCCCC1)c1ccco1 (stereo unspecified)	-4	9.2µM*	21µM*	-6%	-30%	5%
Cc1ccc(NC(=O)CSc2nccn2-c2ccccc2)cc1	·	?	?	0%	-22%	·
Cc1ccc(/C=N/NC(=O)c2nnn(-c3nonc3N)c2CNc2ccccc2)cc1	15	?	?	-2%	1%	-2%
CCC(=O)N1CCc2cc(CNC(=O)Nc3ccc(OC)cc3OC)ccc21	·	-8%	-7%	13%	-2%	·
CCc1nc2ccccc2n1CCCCOc1ccccc1C	·	26µM*	?	?	-50%	·
CCc1ccc(-c2nc(SCC(=O)NCC3CCCO3)c(-c3ccc(F)cc3)[nH]2)cc1 (stereo unspecified)	·	18µM*	?	?	-7%	·
CCN(C(=O)c1cccc(S(=O)(=O)N(C)C)c1)C12CC3CC(CC(C3)C1)C2	-7	12µM*	13µM*	-3%	-12%	-2%
CC(C(=O)Nc1ccc(S(=O)(=O)N2CCCC2)cc1)N1CCCC(C(N)=O)C1 (stereo unspecified)	11	-1%	-5%	-19%	7%	-1%
Cc1ccc(OCC(=O)Nc2ccc(N3CCN(C(=O)c4ccco4)CC3)cc2)cc1C	-82*	?	?	-21%	-7%	0%
CCOc1ccc(NC(=O)Cn2cc(C(=O)c3ccc(CC)cc3)c(=O)c3cc(OC)c(OC)cc32)cc1	·	?	-4%	?	-10%	·
O=C(Nc1cccc(F)c1)N1CC[C@@]2(CCCN(C(=O)c3cccc(F)c3)C2)C1	·	-5%	8%	·	·	·
CS(=O)(=O)NCCCNc1ccc(Cl)cc1[N+](=O)[O-]	-5	-24%	-5%	-1%	-22%	-14%
COc1ccc(C)cc1NC(=S)NNC(=O)c1c(Br)cnn1C	43	?	-25%	?	-20%	2%
COC(=O)c1ccc(C(=O)NN)cc1	12	0%	1%	-2%	15%	0%
COc1ccc(NC(=O)Nc2cccc3ccccc23)c(OC)c1	9	4%	?	-2%	-1%	3%
CC(=O)Oc1ccc(C2C3=C(CC(C)(C)CC3=O)Nc3cc4c(cc32)OCCO4)cc1 (stereo unspecified)	?	6%	-1%	1%	-6%	i
SMILES	IL1B secr inh	DT40 TDP1 no CPT	TDP1 cell CPT	TGFb inhibitor	HepG2 viability	ASM inhibitor
Cc1ccc(NC(=S)NCc2ccc3[nH]c4c(c3c2)CCCC4)cc1	?	13µM*	?	?	-43%	-7%
Cc1ncoc1C(=O)NCc1nc(-c2cccc(NC(=O)c3ccccn3)c2)oc1C	·	?	-6%[9.04 µM]	·	·	·
CCc1ccc(CNC(=O)c2cnc3sc(N4CCCCC4)nn3c2=O)cc1	·	-16%	-21%	-4%	-4%	·
COCCn1c(-c2ccccc2)c(C)n2c3c(=O)n(C)c(=O)n(C)c3nc12	·	·	·	6%	0%	·
CCc1nc2ccccc2n1CCCCOc1ccc(C)cc1	·	8.2µM*	?	?	-57%	·
Cc1cccc(C)c1OCC(O)CNC(C)c1ccccc1 (stereo unspecified)	?	5.2µM*	3.7µM*	?	-32%	4%
CC(C)c1ccc(NC2CCCN(C(=O)c3ccc(N4CCOCC4)cc3)C2)cc1 (stereo unspecified)	-6	16µM*	?	-21%	0%	·
Cc1cccc(OCCSc2nc3ccc(NC(=O)c4cccs4)cc3s2)c1	·	12µM*	16µM*	-14%	-1%	·
CSCc1ccc(C(=O)OCc2nc3ccccc3s2)o1	16	-2%	?	8%	2%	-4%
COc1ccccc1NC(=O)c1ccc2c(c1)N(CC#N)C(=O)C(C)(C)O2	18	?	?	6%	7%	-1%
Cc1cccc(-n2ncc3c(Nc4ccc(Oc5ccc(Cl)cc5)cc4)ncnc32)c1	·	15µM*	18µM*	31%	4%	·

Screens as filed in PubChem BioAssay.
